Compound activity deposited in PubChem by several laboratories.
Most compounds without a hit are left out; they make up all but 1.2% or so of the library.
RecA intein inh: Mtb RecA intein splicing inhibition; P9WHJ3; cell-free RecA intein splicing, fluorescence; inhibition, % (test concentration not listed); hit rate 0.75% among 290,000; in the data active = inhibition above about 30%
UGM FP inh: Mtb UDP-galactopyranose mutase inhibition; purified UGM, fluorescence polarization probe displacement; inhibition, % at 10 µM; hit rate 0.06% among 320,000; AID 504406; in the data active = inhibition above about 10%, passing the limit was not always enough
Mtb bLac sens: beta-lactam sensitization of Mtb H37Rv. M. tuberculosis H37Rv growth with meropenem, percent inhibition. inhibition, % at 25 µM. hit rate 0.27% among 330,000; call rule not given here;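 also: growth measured after seven days incubation then overnight dye step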
Rv3671c inh: Rv3671c (M. tuberculosis) protease inhibition | hit rate 0.048% among 320,000 | P9WHR9 | inhibition, % at 5.96 µM; in the data active = inhibition above about 38%;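 also: extracellular domain of Rv3671c used as enzyme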
CCHFV vOTU inh: blocks the CCHF virus ovarian tumor domain protease. inhibition, % at 11.5 µM. AID 651958. CCHFV vOTU protease, Pep-AMC fluorescence. hit rate 0.55% among 370,000; in the data active = inhibition above about 30%
Each line names hits and unclear results; the compound was inactive in the other large screens.

CCCCCn1nc(-c2ccccc2)c2nc3ccccc3nc21	UGM FP inh 38
CCOC(=O)c1cnc2ccc(Cl)cc2c1NCCN(C)C	UGM FP inh 20
O=c1cc[nH]c2c(Cl)cccc12	none
Cc1cc(C(=O)c2ccc(Cl)cc2)c(NC(=O)CCl)s1	RecA intein inh 33
CC(=O)N1CCc2cc(S(=O)(=O)NC3CCN(C(=O)OCc4ccccc4)CC3)ccc21	none (no result: RecA intein inh, UGM FP inh, Mtb bLac sens, Rv3671c inh)
CCOC(=O)C1Nc2ccccc2C2C(O)C(O)CC12 (stereo unspecified)	CCHFV vOTU inh 61
CC(C)(C)OC(=O)N[C@@H](Cc1ccccc1)c1nnc(SCC(N)=O)o1	none
COc1cccc(N2CCN(C(=O)c3ccc(CSc4nc5ccncc5[nH]4)cc3)CC2)c1	none
Cc1c[nH]c2cccc(-c3cc4ccccc4o3)c12	none (no result: RecA intein inh, UGM FP inh, Mtb bLac sens, Rv3671c inh)
CC(=O)c1coc2c1cc(O)c1ccccc12	Mtb bLac sens inconclusive
NC(=O)COC(=O)C1c2ccccc2Oc2ccccc21	none
CC(=O)Nc1ccccc1NC(=O)C/C(C)=N/NC(=O)c1ccc([N+](=O)[O-])c(Cl)c1	none
O=C(/C=C/c1ccc(F)cc1)NC(=S)N1CCCCC1c1cccnc1 (stereo unspecified)	none
Cc1nn(C(=O)c2cccnc2)c(C)c1Sc1ccccc1	none
O=[N+]([O-])c1ccc(N(CCO)CCO)c2c1no[n+]2[O-]	none (no result: RecA intein inh, UGM FP inh, Mtb bLac sens, Rv3671c inh)
Cc1ccc(-n2ncc(Br)c(Br)c2=O)cc1	RecA intein inh 67 (no result: UGM FP inh, Mtb bLac sens, Rv3671c inh, CCHFV vOTU inh)
O=c1c2ccccc2n(Cc2ccco2)n1[C@@H](Cc1ccccc1)Cn1cc(-c2ccc(-c3ccccc3)cc2)nn1	none (no result: RecA intein inh, UGM FP inh, Mtb bLac sens, Rv3671c inh)
COc1ccc2[nH]c(C)c(C(=O)CN3CCN(C/C=C/c4ccccc4)CC3)c2c1	CCHFV vOTU inh 31
O=C(c1c[nH]c(C(=O)C(Cl)(Cl)Cl)c1)c1ccccc1F	RecA intein inh 60
CC(C)OC(=O)CC(=O)c1sc2nc3c(cc2c1N)CN(C)CC3	UGM FP inh 16 (no result: CCHFV vOTU inh)
Cc1[nH]nc2c1C(Cc1ccccc1)C(C#N)=C(N)O2 (stereo unspecified)	none
COc1ccccc1NC(=O)CSc1nc2c(sc3ccccc32)c(=O)n1CCN(C)C	RecA intein inh 35
O=C(NCCO)Nc1ccc2nsnc2c1	none (no result: RecA intein inh)
O=C(O)c1ccc(-n2c(=O)c3ccccc3c3ccccc3c2=O)cc1	RecA intein inh 32
Cc1ccc(C(=O)c2cc(C)sc2N)cc1	none
N#Cc1cc(F)cc(OC[C@@H](O)CN2CCC(C(O)(c3ccccc3)c3ccccc3)CC2)c1	none (no result: RecA intein inh, UGM FP inh, Mtb bLac sens, Rv3671c inh)
Cc1ccc(C2C(C#N)=C(N)Oc3nc(-c4ccccc4)[nH]c32)o1 (stereo unspecified)	RecA intein inh 89
CCOC(=O)Cc1csc(NC(=O)CC(C)(C)C)n1	CCHFV vOTU inh 30
CS/C(=C\[N+](=O)[O-])Nc1ccc(Cl)cc1	RecA intein inh 42
CCOc1cc(/C=C2/NC(=O)NC2=O)cc([N+](=O)[O-])c1O	none
Cc1ccc(-c2nc3ncccn3c2NC(=O)Nc2ccc(F)cc2)cc1	none (no result: RecA intein inh, UGM FP inh, Mtb bLac sens, Rv3671c inh)
C=CCN1C(=O)[C@@H](CC(=O)NCCCN2CCCC2=O)[C@]2(C(=O)OC)CCCCC=C12	none (no result: RecA intein inh, UGM FP inh, Mtb bLac sens, Rv3671c inh)
Fc1ccc(-c2cc(-c3nnc4sc(-c5cccs5)nn34)[nH]n2)cc1	none (no result: RecA intein inh, UGM FP inh, Mtb bLac sens, Rv3671c inh)
NC(=Nc1cccc(F)c1)NC(=O)OCc1ccccc1	none (no result: RecA intein inh, UGM FP inh, Mtb bLac sens, Rv3671c inh)
C/C(=C/c1nc(N)n(Cc2ccccc2)c1Cc1ccccc1)Cn1[nH]c(=O)n(-c2ccccc2)c1=O	none (no result: RecA intein inh, UGM FP inh, Mtb bLac sens, Rv3671c inh)
O=S1(=O)C=CCN1Cc1cn(Cc2ccccc2)nn1	none (no result: RecA intein inh, UGM FP inh, Mtb bLac sens, Rv3671c inh)
O=C(c1ccco1)c1coc2c1cc(O)c1ccccc12	RecA intein inh 45
O=C(O)c1ccccc1C(=O)OCCCCOC(=O)c1ccccc1C(=O)O	UGM FP inh 11
O=c1nc2s/c(=C\c3ccc(-c4ccccc4[N+](=O)[O-])o3)c(=O)n2nc1-c1ccccc1	RecA intein inh 64 (no result: UGM FP inh, Mtb bLac sens, Rv3671c inh)
N[C@@H]1CCCC[C@H]1N.O=C(O)C(=O)O.[Pt]	RecA intein inh 50 (no result: CCHFV vOTU inh)
CC1=CC2(O)OCCN(CCO)C2=CC1=O (stereo unspecified)	RecA intein inh 66
CCN(CC)C(=O)CC[C@@H]1CC[C@]2(CCCN(C(=O)c3ccno3)C2)O1	none (no result: RecA intein inh, UGM FP inh, Mtb bLac sens, Rv3671c inh)
C/C(CC(=O)NCc1ccco1)=N\NC(=O)c1ccc([N+](=O)[O-])cc1Cl	RecA intein inh 69
CCCCCCOC(=O)c1ccccc1NC(=O)/C=C/C(=O)O	RecA intein inh 67
CCc1[nH]nc2c1C(Cc1ccccc1)C(C#N)=C(N)O2 (stereo unspecified)	RecA intein inh 59
Cc1ccc(C2=NNC(=O)C(c3ccc(Cl)cc3)C2)cc1 (stereo unspecified)	none
COc1ccc(C2CC(=O)C(c3ccc(Cl)c(Cl)c3)=CN2Cc2ccccc2)cc1 (stereo unspecified)	none (no result: RecA intein inh, UGM FP inh, Mtb bLac sens, Rv3671c inh)
Cc1cc(C)cc(S(=O)(=O)c2cnc3ccccc3n2)c1	RecA intein inh 32
Cc1nn(C(=O)CNS(=O)(=O)c2ccccc2)c(C)c1Sc1ccc(Cl)cc1	RecA intein inh 32
CCn1c(COc2ccc(Cl)cc2)nnc1SC1CCc2ccccc2C1=O (stereo unspecified)	RecA intein inh 62
O=C(NCC1CCCO1)C(c1cccs1)N(Cc1ccccc1)C(=O)c1ccc(-c2ccccc2)[nH]1 (stereo unspecified)	none
COc1ccc(-n2c(C)cc(C(=O)CCl)c2C)cc1	RecA intein inh 34
O=C(CSc1nnc(-c2ccccc2)n1-c1ccc(Cl)cc1)Nc1ccccc1-c1ccccc1	none (no result: RecA intein inh, UGM FP inh, Mtb bLac sens, Rv3671c inh)
COc1ccc(Br)cc1[C@H]1[C@@H]2C=CCC[C@@]2(C)C(=O)N1Cc1ccccc1	RecA intein inh 32
Cc1nn(CCc2nn[nH]n2)c2nc(-c3ccc(C4CCCCC4)cc3)cc(C(F)(F)F)c12	RecA intein inh 34 (no result: Mtb bLac sens)
CN[C@H]1C[C@H]2c3[nH]c4cccc(-c5ccc6c(c5)OCO6)c4c3CCN2C[C@H]1[C@H](C)O	none (no result: RecA intein inh, UGM FP inh, Mtb bLac sens, Rv3671c inh)
CC(C)c1[nH]nc2c1C(c1cccnc1)C(C#N)=C(N)O2 (stereo unspecified)	RecA intein inh 43
Clc1ccc(CO/N=C(\Cn2ccnc2)c2ccc(Cl)cc2Cl)c(Cl)c1	RecA intein inh 32 (no result: CCHFV vOTU inh)
CC(C)C[C@H]1COc2cc(Br)ccc2S(=O)(=O)N1Cc1cn(Cc2ccc(C(F)(F)F)cc2)nn1	none (no result: RecA intein inh, UGM FP inh, Mtb bLac sens, Rv3671c inh)
COc1ccc(CNc2nc(-c3ccccc3)nc3ccccc23)cc1OC	CCHFV vOTU inh 32
Cc1ccc(C(=O)NCC(=O)OCN2C(=O)c3ccccc3C2=O)cc1C	none (no result: RecA intein inh)
O=[N+]([O-])c1cccc(C=Nc2cccc3ccccc23)c1O	RecA intein inh 38
CCOC(=O)c1nnc(-c2cccs2)nc1Oc1ccccc1C(=O)OC	none
CCN(CC)CCn1c(SCC(=O)Nc2ccc(F)cc2)nc2c(sc3ccccc32)c1=O	none (no result: CCHFV vOTU inh)
